These results are taken from PubChem BioAssay (NCI).

Structures are written as SMILES. The panel holds about 83,000 compounds, 20% with a hit somewhere; the sample as a whole holds those more often.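 The test compound was applied at a single concentration to cells in 96-well plates for 48 hours, and percent growth was recorded.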 A number with no mark means an inactive call. Calls of active or inactive are those of the source. How the source made its calls: active means growth percent below 10; inactive means the rest.

Some test systems named below: RPMI-8226 leukemia; OVCAR-5 ovarian; OVCAR-4 ovarian; SK-OV-3 ovarian; IGROV1 ovarian; OVCAR-3 ovarian; HS 578T breast; NCI/ADR-RES ovarian; OVCAR-8 ovarian.
What all share (test): NCI-60 one-dose screen, 48 h (100 = growth as untreated, 0 = no growth, -100 = all killed)
Common to all, as to conditions: 10 µM unless noted

On to `Clc1ccc(CSc2nnc(-c3ccc(Cl)cc3)n2-c2ccccc2)cc1`, for which the growth in the experiment on RPMI-8226 leukemia is 94.4%; in the experiment on OVCAR-5 ovarian, 104%; with OVCAR-4 ovarian, 16%; with SK-OV-3 ovarian it was 48.3%; in the experiment on IGROV1 ovarian it was 75.9%; in the experiment with OVCAR-3 ovarian, 101%. Moreover, the growth in the experiment on HS 578T breast was 43.7%; in the experiment with NCI/ADR-RES ovarian it was 54.2%.

For the compound `CNc1sc(S(=O)(=O)NC)nc1S(=O)(=O)c1ccc(C)cc1`, the growth in the experiment with RPMI-8226 leukemia was 99.2%; in the experiment with OVCAR-8 ovarian, 102%; in the experiment on OVCAR-5 ovarian it was 92.2%; with OVCAR-4 ovarian, 108%; in the experiment on SK-OV-3 ovarian it was 105%; in the experiment on IGROV1 ovarian it was 95.1%. Moreover, the growth in the experiment on HS 578T breast and with NCI/ADR-RES ovarian was 103% throughout.

For the compound `C#C[C@]1(O)CC[C@H]2[C@@H]3CC=C4c5sc(Nc6cccc(F)c6)nc5CC[C@]4(C)[C@H]3CC[C@@]21C`, the growth with RPMI-8226 leukemia is -31.8% (active); with OVCAR-8 ovarian, 43.8%; in the experiment with OVCAR-5 ovarian it was 57.5%; in the experiment with OVCAR-4 ovarian it was 44.5%; in the experiment on SK-OV-3 ovarian, -10.6% (active); in the experiment with IGROV1 ovarian, 49.8%. In addition, the growth with OVCAR-3 ovarian was 27.4%; in the experiment on HS 578T breast, -7.5% (active); with NCI/ADR-RES ovarian it was 37.9%.

`O=S(=O)(Oc1ccc(-c2cn3ccoc3n2)cc1)C1CCCCC1`: the growth was 93.3% in the experiment on RPMI-8226 leukemia; 100% in the experiment on OVCAR-8 ovarian; 102% in the experiment with OVCAR-5 ovarian; 107% in the experiment with OVCAR-4 ovarian; 102% with SK-OV-3 ovarian; 108% with IGROV1 ovarian. In addition, the growth in the experiment on HS 578T breast is 102%; with NCI/ADR-RES ovarian it was 97.8%.

`CCNC(=O)Oc1ccc(/C(=C(/C)c2ccc(OC)cc2)c2ccc(OCCN3CCCCCC3)cc2)cc1`: the growth in the experiment on RPMI-8226 leukemia was 12.1%; with OVCAR-8 ovarian, 68.4%; in the experiment on OVCAR-5 ovarian, 72.7%; with OVCAR-4 ovarian it was 62.7%; with SK-OV-3 ovarian it was 79%; in the experiment on IGROV1 ovarian it was 65.4%. For the same compound, the growth with HS 578T breast is 16.2%; in the experiment with NCI/ADR-RES ovarian, 59.4%.

`Oc1ccc(-c2nc3ccc(/C(=N\N=C\c4ccc(Cl)cc4)c4ccccc4)cc3[nH]2)cc1`: the growth with RPMI-8226 leukemia was 33.9%; in the experiment with OVCAR-8 ovarian, 82.9%; with OVCAR-5 ovarian, 97.1%; in the experiment on OVCAR-4 ovarian, 58.1%; with SK-OV-3 ovarian, 106%; with HS 578T breast it was 98.3%. In the experiment with NCI/ADR-RES ovarian, the growth is 93%.

Take `Cn1cc(C2=C(c3coc4cc(Br)ccc34)C(=O)NC2=O)c2ccccc21`: the growth in the experiment on RPMI-8226 leukemia is 98.9%; in the experiment on OVCAR-8 ovarian, 87.2%; in the experiment on OVCAR-5 ovarian, 113%; in the experiment on OVCAR-4 ovarian it was 100%; in the experiment with SK-OV-3 ovarian, 53.5%; in the experiment on IGROV1 ovarian it was 64.7%. For the same compound, the values for the growth in the experiment on OVCAR-3 ovarian, in the experiment on HS 578T breast and in the experiment on NCI/ADR-RES ovarian were 72.7%, 52.8% and 59.2%, respectively.

Turning to `Cc1cc2nc(C(Cl)Cl)nc(-c3ccc(S(=O)(=O)N(C)C)cc3)n2n1`, the growth with RPMI-8226 leukemia is 55.3%; in the experiment with OVCAR-8 ovarian, 33.9%; in the experiment on OVCAR-5 ovarian, 67.3%; with OVCAR-4 ovarian, 57.2%; with SK-OV-3 ovarian, 50.5%; in the experiment on IGROV1 ovarian it was 23.1%. Moreover, the values for the growth in the experiment on OVCAR-3 ovarian, in the experiment with HS 578T breast and with NCI/ADR-RES ovarian were 78.4%, 72.7% and 26.3%, respectively.

Regarding `COC(=O)CCCNCCCn1ccc2cc(NCc3cccc(-c4ccccc4)c3C)ccc21`, the growth in the experiment with RPMI-8226 leukemia was 28.3%; in the experiment on OVCAR-8 ovarian, 85.2%; in the experiment with OVCAR-5 ovarian, 85.4%; in the experiment on OVCAR-4 ovarian it was 67.6%; in the experiment with SK-OV-3 ovarian, 92.8%; with IGROV1 ovarian, 67.1%. The growth was 81.8% in the experiment with HS 578T breast and 79.4% with NCI/ADR-RES ovarian.

`CCC(=C(c1ccc(OCCN2CCCCCC2)cc1)c1ccc(OCCN2CCCCCC2)cc1)c1ccc(Cl)cc1`: the growth is -29.7% (active) with RPMI-8226 leukemia; 58.3% with OVCAR-5 ovarian; 47.2% with OVCAR-4 ovarian; 96.7% in the experiment on SK-OV-3 ovarian; 2.76% (active) in the experiment with IGROV1 ovarian; 30.8% with OVCAR-3 ovarian. Moreover, the growth with HS 578T breast was -51% (active); in the experiment on NCI/ADR-RES ovarian it was 29.4%.

With `O=C1CSC(c2cn(-c3ccccc3)nc2-c2ccc(Cl)cc2)N1c1ccccc1` (centres undefined), the growth was 103% in the experiment on RPMI-8226 leukemia; 104% in the experiment on OVCAR-8 ovarian; 112% with OVCAR-5 ovarian; 110% in the experiment on OVCAR-4 ovarian; 114% in the experiment with SK-OV-3 ovarian; 114% in the experiment on IGROV1 ovarian. The growth with OVCAR-3 ovarian is 124%; in the experiment with HS 578T breast it was 108%; in the experiment on NCI/ADR-RES ovarian it was 104%.

In the case of `CC1(C)CC[C@]23CC[C@]4(C)[C@H](CC[C@@H]5[C@@]6(C)CC[C@H](NCO)C(C)(C)[C@@H]6CC[C@]54C)[C@H]2[C@H]1OC3`, the growth with RPMI-8226 leukemia is 19.3%; with OVCAR-8 ovarian, 96.1%; with OVCAR-5 ovarian it was 60.4%; with OVCAR-4 ovarian, 76.9%; with SK-OV-3 ovarian, 105%; in the experiment with IGROV1 ovarian it was 64.8%. For the same compound, the figures for the growth with HS 578T breast and in the experiment with NCI/ADR-RES ovarian were 90.7% and 82.6%, respectively.
